# Data from the supplement of paper PMC10849652.
# The full data set covers some 8,800 targets. This sample favours those with a hit. About 0.5% of all pairs of compound and target were hits. A number with no mark means an inactive call.
# Tests used:
# Assay in all cases: log2 fold change, soluble protein after heating vs DMSO (PISA); higher = thermal stabilisation; K562 lysate, 10 uM; active = over 0.2 and 3.5 SD of the protein, either way, in both replicates (recomputed)
# ibrutinib = compound: C=CC(=O)N1CCC[C@@H](n2nc(-c3ccc(Oc4ccccc4)cc3)c3c(N)ncnc32)C1 [ibrutinib]
# Summary of the method: (§1)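 K562 pellets were dounce-homogenised in PBS pH 7.4 with 1 mM MgCl2, and the crude extract at 1 mg/mL protein was treated with 10 μM compound for 30 min. Aliquots were heated for 3 min across 48°C-58°C, pooled, and brought to 0.5% NP-40 at 4°C; soluble protein was the supernatant after 21,000xg for 90 min. Soluble protein was quantified by TMTpro 16plex LC-MS/MS with channel sums equalised, and reported as log2 fold change in thermal stability against DMSO controls, with values from duplicates.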
# [1] = compound: CC(=O)c1cnc2ccc(-c3cc(Cl)c(O)c(Cl)c3)nc2c1N[C@H]1CC[C@H](CN(C)C)CC1
# Summary of the method: as §1
# ralimetinib = compound: CC(C)(C)Cn1c(N)nc2ccc(-c3[nH]c(C(C)(C)C)nc3-c3ccc(F)cc3)nc21 [ralimetinib]
# Summary of the method: as §1
# [2] = compound: CC(C)(O)CC(=O)NCCn1ccc2ncnc(Nc3ccc(Oc4cccc(C(F)(F)F)c4)c(Cl)c3)c21
# Summary of the method: as §1
# [3] = compound: CC(C)C1=C2N=C(C=C(N2N=C1)NCC3=CC=CC=C3)NCCCCCCN
# Summary of the method: as §1
# [4] = compound: CC1=C(C(CC(=O)N1)C2=CC=C(C=C2)C(F)(F)F)C(=O)NC3=C(C=C4C(=C3)C=NN4)F
# Summary of the method: as §1
# [5] = compound: CC1=C(C2=C(C=C1)C(=O)C3=CC=CC=C3N2CCCN)C
# Summary of the method: as §1
# [6] = compound: CC1=C(C=C(C=C1)NC(=O)C2=CC(=CC=C2)C(C)(C)C#N)NC3=CC4=C(C=C3)N=CN(C4=O)C
# Summary of the method: as §1
# [7] = compound: CC1=C(C=C(C=C1)NC(=O)C2=CC(=CC=C2)N(C)C)NC(=O)C3=CC=C(C=C3)O
# Summary of the method: as §1
# [8] = compound: CC1=CC=C(C=C1)SC2=C3C=C(SC3=CN=C2)C(=O)N
# Summary of the method: as §1
# vemurafenib = compound: CCCS(=O)(=O)Nc1ccc(F)c(C(=O)c2c[nH]c3ncc(-c4ccc(Cl)cc4)cc23)c1F [vemurafenib]
# Summary of the method: as §1
# [9] = compound: CCCS(=O)(=O)Nc1ccc(F)c(C(=O)c2c[nH]c3ncc(Cl)cc23)c1F
# Summary of the method: as §1
# barasertib = compound: CCN(CCCOc1ccc2c(Nc3cc(CC(=O)Nc4cccc(F)c4)[nH]n3)ncnc2c1)CCOP(=O)(O)O [barasertib]
# Summary of the method: as §1
# [10] = compound: CC[C@@H]1C(=O)N(C)c2cnc(Nc3ccc(C(=O)NC4CCN(C)CC4)cc3OC)nc2N1C1CCCC1
# Summary of the method: as §1
# volasertib = compound: CC[C@@H]1C(=O)N(C)c2cnc(Nc3ccc(C(=O)N[C@H]4CC[C@H](N5CCN(CC6CC6)CC5)CC4)cc3OC)nc2N1C(C)C [volasertib]
# Summary of the method: as §1
# [11] = compound: CCn1c(C(=O)N(C2CC2)C2CC2)cc2c3c(ncn3C)c(Nc3cc(C)n(C)n3)nc21
# Summary of the method: as §1
# [12] = compound: CCn1cc(-c2ccnc3[nH]c(-c4cccc(CN(C)C)c4)cc23)c(-c2ccc(NC(=O)N(C)C)cc2)n1
# Summary of the method: as §1
# [13] = compound: CN1CCC(CNc2ccc3ncc(-c4cccc(OC(F)(F)F)c4)n3n2)CC1
# Summary of the method: as §1
# saracatinib = compound: CN1CCN(CCOc2cc(OC3CCOCC3)c3c(Nc4c(Cl)ccc5c4OCO5)ncnc3c2)CC1 [saracatinib]
# Summary of the method: as §1
# sotrastaurin = compound: CN1CCN(c2nc(C3=C(c4c[nH]c5ccccc45)C(=O)NC3=O)c3ccccc3n2)CC1 [sotrastaurin]
# Summary of the method: as §1
# Chain of UniProt Q5T011 (Q5T011 whole entry, looked up): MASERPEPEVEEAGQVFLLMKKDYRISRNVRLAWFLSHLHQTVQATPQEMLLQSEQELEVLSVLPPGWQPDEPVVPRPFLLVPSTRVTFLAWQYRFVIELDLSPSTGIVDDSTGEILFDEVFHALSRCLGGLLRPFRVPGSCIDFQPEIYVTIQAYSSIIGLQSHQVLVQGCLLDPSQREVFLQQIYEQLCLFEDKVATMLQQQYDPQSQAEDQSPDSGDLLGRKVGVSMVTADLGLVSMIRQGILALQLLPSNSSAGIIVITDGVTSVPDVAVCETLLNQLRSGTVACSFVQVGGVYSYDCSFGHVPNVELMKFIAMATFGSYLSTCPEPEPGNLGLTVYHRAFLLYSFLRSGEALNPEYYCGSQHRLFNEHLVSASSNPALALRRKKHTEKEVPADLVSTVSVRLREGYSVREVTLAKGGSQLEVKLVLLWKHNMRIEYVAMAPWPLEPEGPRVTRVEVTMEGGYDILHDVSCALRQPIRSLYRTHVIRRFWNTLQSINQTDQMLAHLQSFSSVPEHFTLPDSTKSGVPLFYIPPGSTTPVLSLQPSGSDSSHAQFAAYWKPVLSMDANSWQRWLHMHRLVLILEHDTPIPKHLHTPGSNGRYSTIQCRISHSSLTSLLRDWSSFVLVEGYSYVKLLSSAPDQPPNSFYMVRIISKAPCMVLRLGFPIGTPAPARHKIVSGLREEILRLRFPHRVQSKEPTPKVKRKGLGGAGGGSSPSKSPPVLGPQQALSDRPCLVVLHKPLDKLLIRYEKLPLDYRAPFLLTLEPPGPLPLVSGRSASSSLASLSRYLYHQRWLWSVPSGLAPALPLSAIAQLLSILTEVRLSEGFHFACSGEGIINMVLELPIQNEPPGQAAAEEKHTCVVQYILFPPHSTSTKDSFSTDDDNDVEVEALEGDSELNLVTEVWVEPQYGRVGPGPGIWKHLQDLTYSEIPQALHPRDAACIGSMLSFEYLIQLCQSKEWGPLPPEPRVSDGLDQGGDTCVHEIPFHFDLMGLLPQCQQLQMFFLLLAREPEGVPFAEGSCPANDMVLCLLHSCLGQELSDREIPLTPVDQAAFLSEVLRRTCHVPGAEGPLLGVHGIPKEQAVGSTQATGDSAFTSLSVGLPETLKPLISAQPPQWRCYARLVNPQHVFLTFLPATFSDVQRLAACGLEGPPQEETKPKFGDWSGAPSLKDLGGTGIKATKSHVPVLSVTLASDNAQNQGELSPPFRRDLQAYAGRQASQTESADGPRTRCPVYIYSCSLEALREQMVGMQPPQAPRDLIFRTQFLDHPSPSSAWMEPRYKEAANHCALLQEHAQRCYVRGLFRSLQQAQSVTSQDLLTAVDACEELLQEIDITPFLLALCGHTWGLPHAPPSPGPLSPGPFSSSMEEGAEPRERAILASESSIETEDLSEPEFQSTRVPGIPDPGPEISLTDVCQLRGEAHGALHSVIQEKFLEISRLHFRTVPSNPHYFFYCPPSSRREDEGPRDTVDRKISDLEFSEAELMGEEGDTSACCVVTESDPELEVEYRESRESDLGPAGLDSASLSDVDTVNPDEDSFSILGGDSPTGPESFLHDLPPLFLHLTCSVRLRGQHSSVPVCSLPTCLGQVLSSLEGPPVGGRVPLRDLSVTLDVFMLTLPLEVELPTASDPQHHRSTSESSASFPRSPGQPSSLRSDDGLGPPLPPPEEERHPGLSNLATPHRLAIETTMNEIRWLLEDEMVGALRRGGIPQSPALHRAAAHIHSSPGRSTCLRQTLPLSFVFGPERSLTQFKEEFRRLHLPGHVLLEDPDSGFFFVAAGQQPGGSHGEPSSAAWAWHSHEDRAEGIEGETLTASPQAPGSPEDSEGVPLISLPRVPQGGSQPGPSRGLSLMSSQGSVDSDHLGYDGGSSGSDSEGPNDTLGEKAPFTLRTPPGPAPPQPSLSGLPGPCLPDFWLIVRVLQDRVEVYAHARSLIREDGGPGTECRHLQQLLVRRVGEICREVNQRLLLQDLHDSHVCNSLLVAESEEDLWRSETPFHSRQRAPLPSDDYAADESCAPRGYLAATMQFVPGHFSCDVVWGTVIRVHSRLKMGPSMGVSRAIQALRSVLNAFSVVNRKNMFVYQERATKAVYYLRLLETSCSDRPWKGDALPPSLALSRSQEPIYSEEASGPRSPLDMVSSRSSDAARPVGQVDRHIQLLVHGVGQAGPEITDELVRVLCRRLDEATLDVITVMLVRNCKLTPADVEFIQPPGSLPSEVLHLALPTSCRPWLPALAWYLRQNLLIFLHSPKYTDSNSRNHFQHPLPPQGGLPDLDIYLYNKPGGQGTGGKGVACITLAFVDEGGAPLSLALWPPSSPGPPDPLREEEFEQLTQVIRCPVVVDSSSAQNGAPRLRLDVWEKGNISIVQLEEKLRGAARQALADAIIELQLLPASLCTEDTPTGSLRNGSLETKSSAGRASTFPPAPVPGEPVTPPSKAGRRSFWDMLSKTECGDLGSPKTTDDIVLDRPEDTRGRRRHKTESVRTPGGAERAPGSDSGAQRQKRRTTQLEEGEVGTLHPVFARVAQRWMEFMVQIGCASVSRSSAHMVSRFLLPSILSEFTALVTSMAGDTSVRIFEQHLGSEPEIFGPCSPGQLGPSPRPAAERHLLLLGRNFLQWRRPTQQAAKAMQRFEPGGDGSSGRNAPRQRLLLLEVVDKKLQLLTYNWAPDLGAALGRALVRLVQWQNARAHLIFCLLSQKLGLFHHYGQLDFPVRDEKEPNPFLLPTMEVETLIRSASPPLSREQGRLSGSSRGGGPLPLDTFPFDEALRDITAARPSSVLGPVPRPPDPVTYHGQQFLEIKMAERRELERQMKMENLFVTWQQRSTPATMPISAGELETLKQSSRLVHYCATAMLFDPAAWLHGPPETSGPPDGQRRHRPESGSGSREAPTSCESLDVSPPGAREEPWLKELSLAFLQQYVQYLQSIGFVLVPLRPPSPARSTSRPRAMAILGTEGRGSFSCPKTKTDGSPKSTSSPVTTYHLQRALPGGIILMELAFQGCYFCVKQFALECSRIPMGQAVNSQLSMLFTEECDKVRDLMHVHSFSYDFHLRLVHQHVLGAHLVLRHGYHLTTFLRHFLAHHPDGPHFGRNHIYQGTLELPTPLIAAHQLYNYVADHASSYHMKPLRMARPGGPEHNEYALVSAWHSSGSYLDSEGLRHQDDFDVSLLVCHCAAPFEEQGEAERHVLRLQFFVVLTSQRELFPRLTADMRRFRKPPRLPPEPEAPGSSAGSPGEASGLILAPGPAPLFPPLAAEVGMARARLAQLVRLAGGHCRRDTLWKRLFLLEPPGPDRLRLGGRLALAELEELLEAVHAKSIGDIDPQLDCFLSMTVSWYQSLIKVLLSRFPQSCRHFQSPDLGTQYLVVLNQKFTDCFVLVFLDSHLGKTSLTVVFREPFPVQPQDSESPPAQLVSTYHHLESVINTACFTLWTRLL
# Chain of UniProt Q9H668 (Q9H668 whole entry, looked up): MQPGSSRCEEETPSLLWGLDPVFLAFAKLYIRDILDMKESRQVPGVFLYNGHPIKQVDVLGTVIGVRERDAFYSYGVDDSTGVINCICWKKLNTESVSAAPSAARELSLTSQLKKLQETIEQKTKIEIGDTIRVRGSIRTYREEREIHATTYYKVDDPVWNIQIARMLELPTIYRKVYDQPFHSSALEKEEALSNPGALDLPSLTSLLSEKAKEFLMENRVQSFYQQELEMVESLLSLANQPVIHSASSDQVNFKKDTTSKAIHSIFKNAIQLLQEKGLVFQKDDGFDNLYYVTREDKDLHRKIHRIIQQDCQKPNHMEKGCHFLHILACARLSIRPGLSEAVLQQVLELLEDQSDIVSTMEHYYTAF
# Chain of UniProt Q9NZ72 (Q9NZ72 whole entry, looked up): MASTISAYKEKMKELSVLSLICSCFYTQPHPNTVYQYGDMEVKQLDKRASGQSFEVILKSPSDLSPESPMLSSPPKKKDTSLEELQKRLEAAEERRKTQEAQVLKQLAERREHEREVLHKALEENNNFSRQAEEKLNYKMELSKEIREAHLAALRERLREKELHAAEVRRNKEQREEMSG
# Chain of UniProt Q8N1S5 (Q8N1S5 whole entry, looked up): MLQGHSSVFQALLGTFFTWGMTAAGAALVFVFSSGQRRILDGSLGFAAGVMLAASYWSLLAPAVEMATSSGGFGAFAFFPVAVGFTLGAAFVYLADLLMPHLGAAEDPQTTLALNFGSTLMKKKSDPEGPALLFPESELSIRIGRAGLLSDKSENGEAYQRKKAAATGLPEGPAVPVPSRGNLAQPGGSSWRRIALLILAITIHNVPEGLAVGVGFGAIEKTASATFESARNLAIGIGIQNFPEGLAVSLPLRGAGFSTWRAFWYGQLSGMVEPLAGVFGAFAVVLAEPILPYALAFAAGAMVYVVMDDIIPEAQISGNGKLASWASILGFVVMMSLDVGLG
# Chain of UniProt Q13043 (Q13043 whole entry, looked up): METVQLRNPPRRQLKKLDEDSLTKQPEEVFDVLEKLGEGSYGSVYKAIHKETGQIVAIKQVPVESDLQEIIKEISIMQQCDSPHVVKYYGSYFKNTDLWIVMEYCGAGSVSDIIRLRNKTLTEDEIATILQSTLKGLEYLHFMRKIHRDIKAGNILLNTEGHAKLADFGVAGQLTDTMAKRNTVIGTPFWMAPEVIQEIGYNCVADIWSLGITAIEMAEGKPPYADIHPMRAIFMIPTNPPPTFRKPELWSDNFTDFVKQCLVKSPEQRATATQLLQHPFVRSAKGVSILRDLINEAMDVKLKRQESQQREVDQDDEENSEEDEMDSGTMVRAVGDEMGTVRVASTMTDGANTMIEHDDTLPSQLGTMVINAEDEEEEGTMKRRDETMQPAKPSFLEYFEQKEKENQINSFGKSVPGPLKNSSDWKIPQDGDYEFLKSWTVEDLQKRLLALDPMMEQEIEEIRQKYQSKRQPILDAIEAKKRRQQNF
# Chain of UniProt Q9UJC5 (Q9UJC5 whole entry, looked up): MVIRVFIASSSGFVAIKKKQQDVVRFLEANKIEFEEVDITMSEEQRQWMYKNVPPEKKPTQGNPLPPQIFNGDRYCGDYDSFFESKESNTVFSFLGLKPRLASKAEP
# Chain of UniProt Q9Y3B4 (Q9Y3B4 whole entry, looked up): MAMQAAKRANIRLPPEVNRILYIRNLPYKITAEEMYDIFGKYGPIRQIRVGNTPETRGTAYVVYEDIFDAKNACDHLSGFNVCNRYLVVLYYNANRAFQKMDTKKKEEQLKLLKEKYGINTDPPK
Target,log2 fold change (ibrutinib),log2 fold change [1],log2 fold change (ralimetinib),log2 fold change [2],log2 fold change [3],log2 fold change [4],log2 fold change [5],log2 fold change [6],log2 fold change [7],log2 fold change [8],log2 fold change (vemurafenib),log2 fold change [9],log2 fold change (barasertib),log2 fold change [10],log2 fold change (volasertib),log2 fold change [11],log2 fold change [12],log2 fold change [13],log2 fold change (saracatinib),log2 fold change (sotrastaurin)
STK25 (UniProt O00506),-0.021,0.165,-0.071,0.007,-0.006,-0.02,-0.038,-0.042,0.035,-0.025,-0.018,-0.005,0.017,-0.034,-0.078,-0.042,-0.037,0.016,-0.026,0.022
SRM (UniProt P19623),0.018,0.007,0.025,-0.047,-0.011,-0.003,-0.006,0.003,0,-0.011,-0.004,-0.003,-0.008,-0.02,-0.034,-0.001,0.015,0,0.02,0.011
TAF6L (UniProt Q9Y6J9),0.072,0.046,0.042,-0.078,0.01,-0.041,-0.006,-0.027,0.027,-0.009,-0.029,0.035,-0.05,-0.245 (active),-0.007,-0.015,0.018,0.022,0.029,0.05
SMC2 (UniProt O95347),0.014,-0.011,-0.016,-0.008,0.014,-0.012,0,0,0.013,0.001,0.002,0.007,-0.001,-0.033,-0.047,-0.002,0.134,-0.121,0.005,0.014
STK4 (UniProt Q13043),0.056,0.324,-0.006,0.007,0.004,-0.023,-0.015,-0.036,0.024,-0.07,0.058,0.047,0.029,0.002,-0.046,0.023,-0.019,0.168,0.029,0.199
SIX5 (UniProt Q8N196),-0.021,0.009,-0.023,-0.046,-0.042,-0.061,0.011,0.017,0.13,0.021,,0.031,-0.026,,-0.046,0.084,0.538,-0.132,-0.093,-0.009
SNUPN (UniProt O95149),-0.072,0.001,-0.008,-0.068,-0.116,-0.065,,0.001,-0.036,0.027,-0.008,0.007,0.06,-0.082,0.04,0.051,-0.024,-0.036,,0.028
SSB (UniProt E7ERC4),0.14,-0.087,-0.009,-0.075,-0.046,0.062,0.014,0.239,0.093,-0.013,0.111,0,-0.04,-0.281,0.003,-0.134,1.92 (active),-0.377,0.013,-0.012
SH3BP2 isoform 4 (UniProt P78314),0.096,-0.084,0.07,0.137,-0.004,,-0.297,0.03,-0.126,0.073,0.087,-0.017,-0.075,,-0.052,0.029,-0.04,0.089,0.006,0.02
SLC39A11 (UniProt Q8N1S5),-0.065,-0.008,-0.136,-0.042,-0.023,0.051,0.16,-0.074,-0.089,0.001,-0.082,0.073,-0.126,0.067,0.011,0.028,-0.043,0.147,-0.108,-0.009
SZT2 (UniProt Q5T011),-0.225,-0.102,0.14,-0.07,-0.135,0.076,0.126,,-0.134,0.105,,-0.032,0.313,0.293,-0.095,0.006,0.035,0.094,-0.073,
SORBS3 (UniProt O60504),-0.005,0.067,0.099,-0.113,-0.035,,-0.158,0.046,-0.05,-0.114,-0.092,0.067,-0.032,0.034,-0.129,-0.05,-0.025,0.004,0.052,-0.011
STK3 isoform 2 (UniProt Q13188),0.11,0.364,-0.001,0.037,0.026,-0.005,0,-0.025,0.016,-0.073,0.046,0.04,0.032,,-0.047,-0.012,-0.017,0.216,-0.01,0.142
STMN3 (UniProt Q9NZ72),0.006,-0.028,0.093,0.025,-0.089,-0.003,-0.059,0.012,-0.011,0.009,-0.123,-0.006,0.098,0.096,0.002,-0.066,,,0.053,0.009
SYK (UniProt P43405),-0.09,-0.041,-0.025,-0.103,0.051,-0.055,-0.114,-0.001,0.027,-0.065,0.184,0.065,0.092,,0.027,-0.123,-0.644 (active),-0.001,-0.041,0.068
TAOK2 (UniProt Q9UL54),-0.009,0.151,-0.035,-0.033,,-0.072,-0.053,-0.037,-0.044,0.024,-0.039,-0.041,0.059,0.021,-0.056,-0.077,-0.005,-0.003,-0.005,0.109
SMC1B isoform 3 (UniProt Q8NDV3),0.013,0.017,0.07,-0.029,0.001,-0.012,-0.001,0.021,0.026,-0.005,0.149,0.002,0.003,-0.073,0.024,-0.071,,,0.055,-0.02
SF3B6 (UniProt Q9Y3B4),0.036,0.004,-0.001,-0.017,-0.002,0.043,0.003,0.002,0.024,-0.007,-0.006,-0.003,-0.026,0.027,0.014,-0.003,0.061,-0.013,0.028,0.018
SPATA5 (UniProt Q8NB90),0.013,-0.002,0.047,0.025,0.02,-0.009,0.009,0.002,0.042,0.012,0.015,0.005,0.02,-0.021,-0.068,0.011,-0.024,-0.052,-0.001,0.007
STN1 (UniProt Q9H668),0.133,-0.187,0.151,-0.071,-0.056,0.106,,-0.016,0.051,0.035,0.047,-0.389,0.114,-0.071,-0.068,-0.016,-0.179,0.31,,-0.025
SH3BGRL2 (UniProt Q9UJC5),-0.014,0.027,0.006,-0.014,0.035,0.03,-0.004,0.036,-0.072,0.053,-0.013,0.021,0.022,0.076,0.006,-0.007,0.387 (active),-0.052,0.014,0.002
SSX5 isoform 2 (UniProt O60225),-0.081,0.028,0,0.032,-0.261,-0.089,,,-0.018,-0.003,0.143,0.062,-0.065,-0.188,0.013,0.031,-0.926 (active),0.049,,
SURF2 (UniProt Q15527),0.001,-0.019,-0.147,-0.038,,0.103,0.018,0.026,0.031,-0.02,-0.009,-0.002,-0.007,0.049,0.002,0.127,-0.063,0.02,0.004,-0.007
SLC25A17 (UniProt O43808),-0.007,-0.043,0.047,-0.019,0.037,0.001,0.029,0.03,-0.01,0.044,-0.035,-0.031,0.02,0.066,0.04,-0.043,-0.119,0.103,0.041,0.015
SKA3 (UniProt Q8IX90),0.001,-0.032,-0.021,-0.038,0.007,0.027,-0.011,0.027,0.025,-0.046,0.047,0.011,-0.062,0.016,0.007,-0.018,-0.027,0.023,0.017,0.028
SLC25A44 (UniProt Q96H78),-0.006,0.002,0.065,-0.322,-0.031,,-0.017,0.038,-0.118,0.002,0.014,0.015,0.007,0.002,0.06,0.307,0.021,0.17,-0.041,0.062
